C diff HTS = C. difficile growth inhibition; growth activity, negative = inhibition, % at 16 µg/mL (by protocol); Clostridium difficile clinical isolate growth, OD600, 24 h; active compounds read low; actives 0.25% (n = 86,000);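 active = mean growth activity at or below -80% and every replicate also at or below -80%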;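 also: 0% = DMSO wells and -100% = levofloxacin 16 µg/mL wells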
Pf Dd2 growth = inhibitors of Plasmodium falciparum Dd2 growth. actives 2.3% (n = 94,000). P. falciparum Dd2 growth, SYBR Green, 72 h; active compounds read low. activity change, % at 10 µM; in the data active = activity change below about -80%
T cruzi growth = inhibitors of T. cruzi proliferation. T. cruzi beta-gal in NIH3T3, GalScreen luminescence, 90 h. inhibition, % at 8.34 µM. actives 5.9% (n = 77,000). AID 624255;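 active = mean inhibition above about 93%, with at least 55% of replicates each passing it, limit read from the data, passing the limit was not always enough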
* = called active by the depositor; / = no result given. An excerpt weighted towards active compounds, which were near 6.7% of everything screened.

SMILES | C diff HTS | Pf Dd2 growth | T cruzi growth
C[C@@H]1CN([C@@H](C)CO)C(=O)c2cc(NC(=O)Nc3ccccc3)ccc2O[C@@H](C)CCCCO[C@@H]1CN(C)C(=O)Nc1cccc2ccccc12 | 4 | -84* | 24
O=C(Nc1ccc2c(c1)OCO2)N[C@H]1CC[C@@H](CCNC(=O)C2CCCCC2)O[C@H]1CO | -2 | 1 | /
C[C@H]1CCCCO[C@H](CN(C)S(=O)(=O)c2ccc(Cl)cc2)[C@@H](C)CN([C@@H](C)CO)C(=O)c2cc(NS(=O)(=O)c3ccc(Cl)cc3)ccc2O1 | 8 | -67 | 78
CO[C@@H]1CN(C)C(=O)c2ccc(NC(=O)NC(C)C)cc2OC[C@@H](C)N(Cc2ccccn2)C[C@@H]1C | / | -12 | 64
CO[C@@H]1CN(C)C(=O)c2ccc(NS(C)(=O)=O)cc2OC[C@@H](C)N(C(=O)C2CCC2)C[C@@H]1C | / | / | 35
CCCNC(=O)C[C@H]1CC[C@H]2[C@H](COc3ccc(NC(=O)Nc4c(C)noc4C)cc3C(=O)N2C)O1 | 3 | 3 | 14
Cc1noc(C)c1NC(=O)Nc1cccc2c1O[C@@H](CN(C)Cc1ccncc1)[C@H](C)CN([C@H](C)CO)C2=O | 0 | 4 | 43
CCCNC(=O)N1[C@H](C#N)[C@H](c2ccc(-c3ccccc3F)cc2)[C@H]1CO | 12 | -88* | 67
CCCNC(=O)[C@@H]1[C@@H](CO)[C@@H]2Cn3c(ccc(C4=CCCC4)c3=O)[C@H]1N2Cc1ccncc1 | -3 | 8 | -1
CO[C@H]1CN(C)C(=O)c2ccc(NC(=O)c3nc4ccccc4s3)cc2OC[C@H](C)N(Cc2cccnc2)C[C@H]1C | -9 | -49 | 90
COc1ccc(NC(=O)N2CCCCN3[C@H](CO)[C@H](c4ccc(-c5ccccc5F)cc4)[C@H]3C2)cc1 | 82 | -22 | 81
C[C@H]1CN([C@@H](C)CO)C(=O)c2c(c3ccccc3n2C)-c2ccccc2CO[C@@H]1CN(C)S(=O)(=O)c1ccc(C#N)cc1 | / | -73 | 56
C[C@H]1CN([C@@H](C)CO)S(=O)(=O)c2ccc(/C=C/c3ccccc3)cc2O[C@H]1CN(C)Cc1cccnc1 | 4 | -82* | /
C[C@H](CO)N1C[C@H](C)[C@H](CN(C)Cc2ccc(C(F)(F)F)cc2)Oc2ccc(NC(=O)C3CC3)cc2CC1=O | 5 | 11 | 10
C[C@@H]1CN([C@H](C)CO)C(=O)c2cccc(NC(=O)CCCCCC(=O)Nc3ccccc3N)c2O[C@H]1CN(C)C(=O)Nc1ccc(C(F)(F)F)cc1 | 10 | -88* | /
C[C@@H]1CN([C@H](C)CO)C(=O)c2cccc(NC(=O)CCCCCC(=O)Nc3ccccc3N)c2O[C@@H]1CN(C)Cc1ccc(-c2ccccc2)cc1 | 6 | -89* | /
C[C@H](CO)N1C[C@H](C)[C@@H](CN(C)C(=O)Nc2ccc(C(F)(F)F)cc2)Oc2c(NC(=O)CCCCCC(=O)Nc3ccccc3N)cccc2C1=O | 8 | -84* | /
Cc1ccc(S(=O)(=O)N(C)C[C@@H]2OCCCC[C@@H](C)Oc3ccc(NC(=O)Nc4ccc5c(c4)OCO5)cc3C(=O)N([C@H](C)CO)C[C@@H]2C)cc1 | / | -82* | /
COc1ccc(NC(=O)Nc2cccc3c2O[C@@H](CN(C)Cc2ccc(C(=O)Nc4ccccc4N)cc2)[C@@H](C)CN([C@H](C)CO)C3=O)cc1 | 3 | -66 | /
Cc1noc(C)c1S(=O)(=O)Nc1ccc2c(c1)C(=O)N([C@@H](C)CO)C[C@@H](C)[C@@H](CN(C)Cc1ccc(C(=O)O)cc1)OCCCC[C@H](C)O2 | 5 | 3 | -25
Cc1cccc(-c2ccc([C@@H]3[C@@H](CO)N4CCCCN(S(=O)(=O)c5ccccc5C)C[C@H]34)cc2)c1 | -3 | -39 | 81
CN(C)C(=O)c1ccc(-c2cccc(-c3nc(C(=O)NC4CCCC4)cc4c3[C@@H](CCO)N([S@](=O)C(C)(C)C)C4)c2)cc1 | / | -74 | 72
CC(C)NC(=O)Nc1ccc2c(c1)C(=O)N([C@@H](C)CO)C[C@@H](C)[C@@H](CN(C)Cc1ccc3c(c1)OCO3)OCCCC[C@@H](C)O2 | -6 | -20 | 77
C[C@H](CO)N1C[C@H](C)[C@@H](CN(C)S(C)(=O)=O)Oc2ccc(NS(=O)(=O)c3ccc(F)cc3)cc2C1=O | -5 | 32 | 23
C[C@@H]1CN([C@H](C)CO)C(=O)c2cc(NC(=O)Nc3ccc(C(F)(F)F)cc3)ccc2O[C@@H](C)CCCCO[C@@H]1CN(C)C(=O)Nc1cccc2ccccc12 | 5 | -82* | 76
SMILES | C diff HTS | Pf Dd2 growth | T cruzi growth
Cc1ccc(-c2ccc3c(c2)O[C@@H](CN(C)CC2CC2)[C@@H](C)CN([C@@H](C)CO)S3(=O)=O)cc1 | 18 | -58 | 44
C[C@@H](NC(=O)C[C@@H]1CC[C@@H](NC(=O)C2CCC2)[C@@H](CO)O1)c1ccccc1 | / | 21 | 15
COCC(=O)N(C)C[C@H]1Oc2ncc(-c3ccc(F)cc3)cc2C(=O)N([C@@H](C)CO)C[C@@H]1C | -1 | 0 | -6
CN1C(=O)c2cc(NC(=O)c3cccc(F)c3)ccc2OC[C@H]2O[C@H](CC(=O)NC3CCC3)CC[C@@H]21 | 0 | -21 | -4
CCCN(C)C[C@H]1Oc2ncc(C#CCN(C)C)cc2C(=O)N([C@H](C)CO)C[C@@H]1C | 4 | 9 | -12
COc1ccccc1NC(=O)N1CC(=O)N2[C@H](C1)[C@@H](c1ccc(C#CC(C)C)cc1)[C@@H]2CO | -5 | -46 | /
CO[C@H]1CN(C)C(=O)c2cc(NC(=O)c3ccc(Oc4ccccc4)cc3)ccc2OC[C@@H](C)NC[C@@H]1C | -6 | -90* | -35
C[C@H](CO)N1C[C@H](C)[C@H](CN(C)C(=O)Nc2cccc3ccccc23)Oc2ncc(-c3cccc(F)c3)cc2C1=O | 25 | -12 | /
CCC(=O)N1CC2(C1)CN(C(=O)Nc1ccccc1F)[C@@H](CO)c1c2c2ccc(OC)cc2n1C | 0 | -22 | /
COc1ccc(S(=O)(=O)Nc2cccc3c2O[C@@H](CN(C)S(=O)(=O)c2cn(C)cn2)[C@H](C)CN([C@@H](C)CO)C3=O)cc1 | / | 8 | -5
CCc1cnc(N2[C@@H](C#N)[C@@H](c3ccccc3)[C@@H]2CO)s1 | -7 | 15 | -3
CO[C@@H]1CN(C)C(=O)c2ccc(NC(=O)c3ccc(-c4ccccc4)cc3)cc2OC[C@@H](C)NC[C@H]1C | 42 | -87* | /
C[C@H](CO)N1C[C@H](C)[C@@H](CN(C)C(=O)Nc2cccc3ccccc23)Oc2ccc(NC(=O)Nc3ccc(C(F)(F)F)cc3)cc2C1=O | -8 | -96* | 26
CN1c2ccc(Br)cc2[C@H]2[C@H](CCN2C(=O)Nc2ccc(F)cc2)[C@@H]1CO | -94* | 12 | 29
Cc1ccc(S(=O)(=O)Nc2ccc3c(c2)C(=O)N([C@@H](C)CO)C[C@@H](C)[C@H](CN(C)Cc2ccc(-c4ccccc4)cc2)O3)cc1 | 28 | -3 | 89
CNC(=O)C[C@H]1CC[C@H]2[C@@H](COc3ccc(NC(=O)c4ccccc4Cl)cc3C(=O)N2C)O1 | -2 | -4 | 24
COCC(=O)Nc1ccc2c(c1)C(=O)N(C)C[C@H](OC)[C@H](C)CN(Cc1cccc(F)c1)[C@@H](C)CO2 | / | -82* | 41
O=C(Nc1ccc(F)cc1)N[C@@H]1CC[C@H](CCNS(=O)(=O)c2cccc(Cl)c2)O[C@H]1CO | -5 | -1 | 15
C[C@H](CO)N1C[C@H](C)[C@@H](CN(C)Cc2ccccc2C(=O)O)Oc2cc(-c3ccc(C(=O)N(C)C)cc3)ccc2S1(=O)=O | -7 | 12 | 26
